Bioassay records: PubChem, National Center for Advancing Translational Sciences (NCATS)
Hits are enriched below; roughly 12% of the tested compounds scored in any of these assays.
JMJD2A Tudor inh = qHTS Assay for Inhibitors of JMJD2A-Tudor Domain; actives 4.4% (n = 390,000); AlphaScreen JMJD2A-Tudor / H3K4me3 peptide binding; Potency, µM (top dose mostly 114 µM), usual class: inhibitors; further: nearly all actives have a fitted effect of over 50% in size
Sfp inh = qHTS Assay for Inhibitors of Bacillus subtilis Sfp phosphopantetheinyl transferase (PPTase). actives 3.5% (n = 310,000). Potency, µM, hits mostly inhibitors. 4'-phosphopantetheinyl transferase ffp (Bacillus subtilis), Q9F4F7. AID 1490, 2009. Biochemical Sfp PPTase activity, qHTS;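 further: the enzyme is Sfp with the accession as filed and its product quenches rhodamine fluorescence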
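After 15 min at room temperature with compound, 15 nM Sfp received 5 uM rhodamine-CoA plus 12.5 uM BHQ-2-ybbR (50 mM Hepes pH 7.6, 10 mM MgCl2). Rate came from the fluorescence difference over 30 min, ex 525/em 598 nm.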
BAZ2B block = qHTS Assay for Inhibitors of BAZ2B; Bromodomain adjacent to zinc finger domain protein 2B (Homo sapiens), Q9UIF8; AlphaScreen BAZ2B-H3K14Ac peptide displacement; Potency, µM (top dose mostly 114 µM), actives largely listed as inhibitors; actives 4.4% (n = 360,000); AID 504333, 2011; further: nearly all actives have a fitted effect of over 60% in size
Target sequence (Q9UIF8 whole entry, looked up, the tested form may be a part): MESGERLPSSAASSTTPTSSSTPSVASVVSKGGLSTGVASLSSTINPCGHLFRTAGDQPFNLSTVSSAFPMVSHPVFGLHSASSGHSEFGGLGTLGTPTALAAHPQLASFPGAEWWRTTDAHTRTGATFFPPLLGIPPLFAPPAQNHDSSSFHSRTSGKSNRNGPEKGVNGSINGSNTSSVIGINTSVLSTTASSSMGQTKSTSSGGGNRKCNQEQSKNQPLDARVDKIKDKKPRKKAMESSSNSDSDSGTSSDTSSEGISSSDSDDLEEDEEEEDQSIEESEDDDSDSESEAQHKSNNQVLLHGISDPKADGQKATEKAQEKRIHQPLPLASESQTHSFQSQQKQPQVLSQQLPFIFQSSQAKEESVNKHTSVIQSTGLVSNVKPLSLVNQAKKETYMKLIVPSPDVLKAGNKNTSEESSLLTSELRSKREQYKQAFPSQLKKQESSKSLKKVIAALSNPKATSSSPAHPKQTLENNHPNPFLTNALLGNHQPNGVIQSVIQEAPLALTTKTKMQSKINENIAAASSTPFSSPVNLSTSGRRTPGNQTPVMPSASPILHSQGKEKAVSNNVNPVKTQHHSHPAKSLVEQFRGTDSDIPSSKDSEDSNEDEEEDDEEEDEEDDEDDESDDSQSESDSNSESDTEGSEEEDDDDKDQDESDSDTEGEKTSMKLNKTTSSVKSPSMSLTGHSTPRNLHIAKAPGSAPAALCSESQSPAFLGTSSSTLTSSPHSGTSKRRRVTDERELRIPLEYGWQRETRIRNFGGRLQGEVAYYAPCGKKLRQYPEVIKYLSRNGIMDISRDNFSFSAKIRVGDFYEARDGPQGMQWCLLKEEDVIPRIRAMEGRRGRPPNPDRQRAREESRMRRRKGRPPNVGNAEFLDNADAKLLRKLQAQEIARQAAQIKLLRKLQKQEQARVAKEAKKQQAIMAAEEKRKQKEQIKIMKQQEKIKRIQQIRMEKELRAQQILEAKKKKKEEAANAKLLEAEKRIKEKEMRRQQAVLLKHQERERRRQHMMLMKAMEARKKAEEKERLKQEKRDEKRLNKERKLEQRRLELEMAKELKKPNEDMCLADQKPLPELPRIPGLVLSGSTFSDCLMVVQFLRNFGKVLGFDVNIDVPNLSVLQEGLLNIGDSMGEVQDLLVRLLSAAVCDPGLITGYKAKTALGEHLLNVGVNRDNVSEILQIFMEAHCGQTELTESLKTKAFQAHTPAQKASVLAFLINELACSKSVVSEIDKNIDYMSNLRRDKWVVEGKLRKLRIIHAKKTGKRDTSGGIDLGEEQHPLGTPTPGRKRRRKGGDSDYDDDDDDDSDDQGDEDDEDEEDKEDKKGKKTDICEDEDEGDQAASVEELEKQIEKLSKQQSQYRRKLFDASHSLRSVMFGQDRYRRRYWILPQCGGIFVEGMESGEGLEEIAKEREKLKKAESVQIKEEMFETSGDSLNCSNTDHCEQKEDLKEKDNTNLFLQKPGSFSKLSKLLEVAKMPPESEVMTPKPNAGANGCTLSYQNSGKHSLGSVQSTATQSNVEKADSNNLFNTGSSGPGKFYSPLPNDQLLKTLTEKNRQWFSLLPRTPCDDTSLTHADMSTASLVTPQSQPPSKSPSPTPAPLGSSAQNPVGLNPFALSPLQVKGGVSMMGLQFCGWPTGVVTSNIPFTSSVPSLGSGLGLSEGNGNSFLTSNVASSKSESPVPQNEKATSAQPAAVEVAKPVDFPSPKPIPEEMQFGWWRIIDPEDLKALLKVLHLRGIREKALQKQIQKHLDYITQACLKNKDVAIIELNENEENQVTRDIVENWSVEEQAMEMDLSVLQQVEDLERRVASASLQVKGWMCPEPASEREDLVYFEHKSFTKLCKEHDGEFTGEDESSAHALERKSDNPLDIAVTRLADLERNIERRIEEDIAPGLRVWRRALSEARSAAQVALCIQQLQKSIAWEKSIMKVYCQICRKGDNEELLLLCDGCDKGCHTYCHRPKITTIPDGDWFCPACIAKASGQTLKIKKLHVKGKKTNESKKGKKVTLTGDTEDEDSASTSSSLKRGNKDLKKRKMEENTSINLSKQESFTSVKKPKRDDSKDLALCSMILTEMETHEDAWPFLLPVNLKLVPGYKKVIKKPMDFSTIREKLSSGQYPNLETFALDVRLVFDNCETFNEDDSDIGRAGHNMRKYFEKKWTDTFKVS
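AlphaScreen displacement: compounds (up to 110uM) incubated 30 min at room temperature with a preformed 50 nM BAZ2B/50 nM biotinylated H3K14Ac peptide complex in PBS pH 7.4 with Tween-20. Donor and acceptor beads at 10 ug/mL final added, 20 min light-protected before reading.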
G9a block = qHTS Assay for Inhibitors of Histone Lysine Methyltransferase G9a | Histone-lysine N-methyltransferase EHMT2 (Homo sapiens), Q96KQ7 | G9a H3K9 monomethylation, AlphaScreen, 2 h | Potency, µM (titrated, usually from 102 µM), usual class: inhibitors | actives 8.8% (n = 350,000); further: nearly all actives have a fitted effect of over 75% in size
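Methyltransferase reactions run at room temperature for 2 h (20 nM enzyme, 500 nM biotin-H3K9 peptide, 20 uM SAM) after a 15 min compound preincubation; product detected by AlphaScreen beads and anti-H3K9me1 antibody.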
HP1b chromo inh = HTS for Inhibitors of HP1-beta Chromodomain Interactions with Methylated Histone Tails; Chromobox protein homolog 1 (Homo sapiens), P83916; AlphaScreen HP1-beta / biotin-H3K9me3 peptide binding; Potency, µM (doses to about 114 µM), hits mostly inhibitors; actives 0.56% (n = 390,000); AID 540317, 2011; further: nearly all actives have a fitted effect of over 70% in size
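Compound inhibition of the preformed complex between 50 nM HP1-beta and 50 nM biotinylated H3K9me3 peptide was read by AlphaScreen. Buffer was PBS pH 7.4 with 0.01% Tween-20. Incubations ran 30 min at room temperature, with 10 ug/mL donor/acceptor beads.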
A number is an active result; [ ] = another dose, or the depositor's remark. The call rests on the fitted dose curve; in most records, active means well fitted curve in the direction sought with a large enough effect; inconclusive means small, poorly fitted or top-dose-only effect, or another doubt; inactive means no such curve, though single readings can be large; an effect the other way counts as inactive or inconclusive.

For CCc1ccc2c(c1)NC(c1ccc(C)cc1)=NC(c1cccs1)=N2 the results were JMJD2A Tudor inh 44.7µM, BAZ2B block 25.1µM, G9a block 12.6µM and HP1b chromo inh inconclusive.
`CC(C)(C)c1ccc(C(=O)Nc2cccc(-n3cnnn3)c2)cc1` gave JMJD2A Tudor inh inactive, Sfp inh inactive, BAZ2B block inactive, G9a block inactive[0.501 µM] and HP1b chromo inh inactive.
`O=C(O)CCc1ccc(-c2cccs2)n1NC(=O)c1ccc(Cl)cc1` gave JMJD2A Tudor inh inactive, Sfp inh 25µM, BAZ2B block inactive, G9a block inactive[12.7 µM] and HP1b chromo inh inactive.
Screening COc1cccc(-c2nn(C)c3sc(C(=O)N4CCN(c5cccc(C)c5)C(C)C4)cc23)c1 (configuration not stated) returned JMJD2A Tudor inh inconclusive, G9a block inconclusive and HP1b chromo inh inactive.
O=C1OCC/C1=C\c1ccc2c(c1)OCO2 was read as JMJD2A Tudor inh inactive, Sfp inh inactive, BAZ2B block inactive, G9a block inactive[2.33 µM] and HP1b chromo inh inactive.
Screening Nc1nc(=S)ss1 returned JMJD2A Tudor inh inactive and HP1b chromo inh inconclusive.
CC(=O)Nc1ccc(S(=O)(=O)N/N=C/c2cccnc2)cc1 was read as JMJD2A Tudor inh inactive, Sfp inh inactive, BAZ2B block inactive and HP1b chromo inh inactive.
Screening CN(c1ccccc1)S(=O)(=O)c1cccc(NC(=O)c2cccc(C#N)c2)c1 returned JMJD2A Tudor inh inactive, BAZ2B block inactive, G9a block inactive[12.7 µM] and HP1b chromo inh inactive.
`Cc1nn(-c2ccccc2)c2c1C(c1ccco1)C(C#N)=C(N)O2` (configuration not stated) gave JMJD2A Tudor inh 63µM, Sfp inh inactive, BAZ2B block 40µM, G9a block 40µM and HP1b chromo inh inactive.
CCC(=O)N1CCc2cc(Br)cc(S(=O)(=O)CCC(=O)NCc3ccc(C)cc3)c21 was read as JMJD2A Tudor inh inactive, BAZ2B block inactive, G9a block inactive and HP1b chromo inh inactive.
For COc1ccc(-c2nc3cnc(N(C)C)nc3n(C)c2=O)cc1 the results were Sfp inh inactive and G9a block inactive[0.501 µM].
Screening Cc1cc(C)cc(OCC(=O)Nc2cccc3cccnc23)c1 returned JMJD2A Tudor inh inactive, BAZ2B block inactive, G9a block inactive and HP1b chromo inh inactive.
C#CCOCCOCCOCCNc1nc(N2CCN(C(=O)[C@H](CCCCN)n3cc(CN)nn3)CC2)nc(N2CCN(C(=O)[C@H](CCCCN)n3cc(CN)nn3)CC2)n1 was read as JMJD2A Tudor inh 79µM and HP1b chromo inh inactive.
For C=CCn1c(C)cc(C(=O)COc2ccc(N(C)S(=O)(=O)c3ccc(NC(C)=O)cc3)cc2)c1C the results were JMJD2A Tudor inh inactive and HP1b chromo inh inactive.
For Nc1c(Br)c(=O)[nH]c(=O)n1-c1ccc(F)cc1 the results were JMJD2A Tudor inh inactive, Sfp inh inactive, BAZ2B block inactive, G9a block inactive and HP1b chromo inh inactive.
For COc1ccc(C(=O)N2CCN(C3CCCCC3)CC2)cc1OC the results were JMJD2A Tudor inh 28µM, Sfp inh inactive, BAZ2B block 50µM, G9a block 10µM and HP1b chromo inh inconclusive.
c1ccc(C(c2c[nH]c3ccccc23)c2c[nH]c3ccccc23)nc1 was read as JMJD2A Tudor inh 79.4µM, Sfp inh inactive, BAZ2B block 44.7µM, G9a block inconclusive and HP1b chromo inh inactive.
CCN(c1ccccc1C)S(=O)(=O)c1nnc(NC(=O)c2ccccc2C)s1 was read as JMJD2A Tudor inh inconclusive, BAZ2B block inconclusive, G9a block 2.5µM and HP1b chromo inh inactive.
For CC(C)c1onc(C(=O)N(C)Cc2ccccc2)c1[N+](=O)[O-] the results were JMJD2A Tudor inh inactive, Sfp inh inactive, BAZ2B block inconclusive, G9a block inactive and HP1b chromo inh inactive.
`CCc1ccc(CNC(=O)c2c3c(nc4ccccc24)C(=O)N(C2CCCCC2)C3)cc1` gave JMJD2A Tudor inh inconclusive, BAZ2B block inconclusive, G9a block inactive and HP1b chromo inh inactive.
Screening O=C(Nc1cccc(F)c1)c1ccc(-c2ccccc2C(F)(F)F)o1 returned Sfp inh inactive, BAZ2B block inactive and G9a block 44.7µM.
For C=CCc1ccc(OCCOCCNCCCC)c(OC)c1 the results were JMJD2A Tudor inh 4µM, Sfp inh inconclusive, BAZ2B block 50µM, G9a block inconclusive and HP1b chromo inh inconclusive.
Screening COc1cccc(OC)c1C1=Nn2c(nnc2-c2ccccc2C)SC1 returned JMJD2A Tudor inh inactive and Sfp inh inactive.
Cc1cc(C)c(C2=Nn3c(C)nnc3SC2C)cc1C (configuration not stated) was read as JMJD2A Tudor inh inactive, Sfp inh inactive, BAZ2B block inactive, G9a block inactive and HP1b chromo inh inactive.
Screening CC(C)(C)NCC(=Cc1ccccc1)C(=O)c1ccccc1 returned JMJD2A Tudor inh inactive and HP1b chromo inh inactive.
For Cc1ccc(-c2c(C(=O)N3CCN(c4cccc(C)c4)C(C)C3)oc(=O)c3ccccc23)cc1 (configuration not stated) the results were JMJD2A Tudor inh inconclusive, G9a block inactive and HP1b chromo inh inactive.
For C[C@@H]1O[C@@H](O[C@H]2[C@H](Oc3cc(O)c4c(c3)OC(c3ccc(O)cc3)CC4=O)O[C@H](CO)[C@@H](O)[C@@H]2O)[C@H](O)[C@H](O)[C@H]1O (some centres not stated) the results were JMJD2A Tudor inh inactive, BAZ2B block inactive, G9a block inactive and HP1b chromo inh inactive.
CCCCC/C=C\C/C=C\C[C@H](O)/C=C/C=C\CCCC(=O)O was read as Sfp inh inactive.
`CCOC(=O)c1c[nH]c2c(C)ccc(Cl)c2c1=O` gave JMJD2A Tudor inh 28µM, Sfp inh inactive, BAZ2B block inactive, G9a block inactive and HP1b chromo inh inactive.
